Screens: PubChem BioAssay, NMMLSC
CIT2 TOR yeast: modulators of CIT2-GFP expression in yeast, primary screen, S. cerevisiae, GFP fusion, multiplex flow cytometry, MLPCN library | S. cerevisiae CIT2-GFP strain, 3 h; 100 means same as DMSO wells | GFP response vs DMSO, % at 10 µM | 0.065% of 320,000 active | AID 2029, 2009;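 active = GFP response relative to DMSO above a set limit, near the screen mean plus 3 SD, cut at about 150% in these data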;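 note: ratio of well median GFP fluorescence to mean of DMSO wells on the plate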
AGP1-GFP MLPCN: modulators of AGP1-GFP expression in yeast TOR pathway, primary screen, cell-based, multiplex flow cytometry, S. cerevisiae, MLPCN library; 3 h; GFP as percent of DMSO wells; GFP response vs DMSO, % at 10 µM; 0.02% of 320,000 active; AID 2066, 2009;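 active = GFP response relative to DMSO above a set limit, near screen average plus 3 SD, cut at about 150% in these data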;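 note: median GFP channel fluorescence of the gated AGP1 strain per well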
MEP2-GFP yeast: modulators of MEP2-GFP levels in yeast, primary screen, S. cerevisiae, multiplex flow cytometry, MLPCN library; S. cerevisiae MEP2-GFP strain, 3 h; 100% = DMSO control level; GFP response vs DMSO, % at 10 µM; 0.51% of 330,000 active;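 active = GFP response versus DMSO above a set limit, roughly screen mean plus 3 SD, cut at about 180% in these data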;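 note: median GFP fluorescence of the barcode-gated MEP2-GFP cells per well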
RPL19A-GFP yeast: RPL19A-GFP expression modulators in yeast, primary screen, cell-based, S. cerevisiae, multiplex flow cytometry, MLPCN; S. cerevisiae RPL19A-GFP strain, 3 h; hits give low values; percent response vs DMSO, % at 10 µM; 0.3% of 330,000 active; AID 2025, 2009;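 active = percent response vs DMSO below 50%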;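 note: median channel GFP fluorescence of the barcoded RPL19A-GFP strain; lower means less RPL19A-GFP as with rapamycin TOR inhibition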
LAP4-GFP MLPCN: modulators of LAP4-GFP expression in yeast, primary screen, S. cerevisiae, multiplex flow cytometry, MLPCN library | GFP response vs DMSO, % at 10 µM | 0.34% of 320,000 active | 3 h; median GFP as percent of DMSO wells;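 active = GFP response vs DMSO above a set limit, about the screen mean plus 3 SD, cut at about 150% in these data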
LAP4 cherry2: LAP4-GFP expression modulators in yeast, confirmation, cell-based, second cherry pick, flow cytometry. S. cerevisiae LAP4-GFP strain, 3 h. AID 2621, 2010. 20% of 590 active. GFP response vs DMSO, % at 10 µM. shares compounds with LAP4-GFP MLPCN;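 active = GFP signal as percent of the solvent control above about 150%, meaning raised reporter expression, limit read from the data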
MEP2-GFP pick2: modulators of MEP2-GFP levels in yeast, confirmation, S. cerevisiae, flow cytometry GFP, second cherry picks. shares compounds with LAP4-GFP MLPCN. S. cerevisiae MEP2-GFP strain, 3 h. GFP response vs DMSO, % at 10 µM. 10% of 590 active;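 active = GFP signal above 150% of the solvent control wells, that is a rise of more than half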;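 note: median channel GFP fluorescence of all gated yeast cells per well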
RPL19A-GFP pick2: RPL19A-GFP modulators in TOR pathway yeast, confirmation, cell-based, S. cerevisiae, flow cytometry, second cherry pick; GFP response vs DMSO, % at 10 µM; S. cerevisiae RPL19A-GFP strain, 3 h; hits give low values; 100% means same as DMSO wells; AID 2623, 2010; 3% of 590 active; shares compounds with LAP4-GFP MLPCN;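 active = under 65% GFP response relative to DMSO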;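 note: median GFP channel fluorescence per well over the all cells gate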
CIT2 GFP CP2: modulators of CIT2-GFP expression in yeast, confirmation, flow cytometry, second cherry pick, single plex; 8% of 590 active; GFP response vs DMSO, % at 10 µM; shares compounds with LAP4-GFP MLPCN; S. cerevisiae CIT2-GFP strain, 3 h; DMSO control wells read 100%; AID 2624, 2010;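 active = GFP response vs DMSO above about 150%, limit read from the data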;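 note: median green fluorescence per well over all gated yeast cells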
AGP1 GFP CP2: AGP1-GFP expression modulators, hit retest, confirmation, cell-based, flow cytometry, S. cerevisiae, cherry pick set 2; S. cerevisiae AGP1-GFP strain, 3 h; percent response vs DMSO, % at 10 µM; 590 tested, under 10 active; shares compounds with LAP4-GFP MLPCN;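 active = over 150 percent of DMSO response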;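 note: median GFP channel fluorescence over all cells without mother daughter split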
Yeast autofluor: compound autofluorescence in yeast s288c, dose response, artefact control for yeast TOR pathway GFP screen, s288c strain | shares compounds with LAP4-GFP MLPCN | 610 tested, under 10 active | S. cerevisiae s288c, 520 nm autofluorescence, flow cytometry, 3 h; hits give high values; zero means same as solvent-only cells | fluorescence change (kMESF span) at 33 µM;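 active = fluorescence span over the dose series, or activity score, above about 33, limit read from the data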
s288c autofl DR: autofluorescence of compounds in yeast s288c, dose response, artefact control for yeast TOR pathway GFP screen, primary hits, KU SAR, s288c parental | shares compounds with LAP4-GFP MLPCN | S. cerevisiae s288c parental, compound autofluorescence, flow cytometry, 3 h | fluorescence change (span) at 33 µM | 110 tested, under 10 active | AID 488829, 2010;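 active = fluorescence change span, or the activity score built from it, above 25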
TORC1 bypass: wild-type yeast growth inhibition sparing TORC1 bypass cells, mechanism study for yeast TOR pathway GFP screen, BY4741 wild type, TORC1 bypass strain; shares compounds with LAP4-GFP MLPCN; S. cerevisiae BY4741 spot growth rating, 48-72 h; hits give low values; growth rating (0-3) at 30 µM; 120 tested, under 10 active;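 active = growth rating at most 1 for wild type yeast while the TORC1 bypass strain still grows fully, rated 3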
Large screens that a line does not name were inactive (follow-up assays come after a bar, where shown). This is a sample that favours compounds with a hit; in the whole collection about 0.92% have one here.

O=S1OC(c2ccccc2)c2cc(Cl)ccc21 (stereo unspecified)	LAP4-GFP MLPCN 156.9 | LAP4 cherry2 inactive | MEP2-GFP pick2 inactive | RPL19A-GFP pick2 inactive | CIT2 GFP CP2 inactive | AGP1 GFP CP2 inactive
Cc1ccc(S(=O)(=O)Cc2cc(F)c([N+](=O)[O-])cc2[N+](=O)[O-])cc1	LAP4-GFP MLPCN 172 | Yeast autofluor inactive
Cc1ccc(NC(=O)c2nc(S(=O)(=O)Cc3ccccc3)ncc2Cl)cc1	LAP4-GFP MLPCN 152 | Yeast autofluor inactive
Cc1cc(C)c(S(=O)(=O)ON2C(=O)c3ccccc3C2=O)cc1C	LAP4-GFP MLPCN 171 | Yeast autofluor inactive
COC(=O)c1ccc(OCC(=O)NC2CCCCCCC2)cc1	none
COc1ccc(N2CCN(S(=O)(=O)CCNC(=O)COc3ccccc3C)CC2)cc1	none
CS(=O)(=O)c1sc(C#N)c2c1C(=O)CC(c1ccccc1)C2 (stereo unspecified)	LAP4-GFP MLPCN 209.1 | Yeast autofluor inactive
CC/C(C)=N/Nc1nc2c(c(=O)[nH]c(=O)n2C)n1Cc1ccccc1	none
COc1ccccc1[C@]1(C)ON(c2ccccc2C(F)(F)F)C1=O	LAP4-GFP MLPCN 156 | LAP4 cherry2 150 | MEP2-GFP pick2 inactive | RPL19A-GFP pick2 inactive | CIT2 GFP CP2 inactive | AGP1 GFP CP2 inactive | Yeast autofluor inactive
CN(CC(=O)Nc1ccc(F)cc1)C(=O)c1ccc(OCc2cn3ccccc3n2)cc1	none
O=C(OCC(=O)N1CCN(C(=O)c2ccco2)CC1)c1cc(-c2ccc(F)cc2)nc2ccccc12	LAP4-GFP MLPCN 187 | LAP4 cherry2 inactive | MEP2-GFP pick2 201 | RPL19A-GFP pick2 inactive | CIT2 GFP CP2 inactive | AGP1 GFP CP2 inactive | Yeast autofluor inactive | s288c autofl DR inactive | TORC1 bypass inactive
O=C1c2ccccc2C(=O)C1c1ccccn1	none
Cc1c(C(=O)Nc2ccc3nc(N4CCOCC4)sc3c2)oc2ccccc12	none
O=C1c2ccccc2C(=O)C2OC12 (stereo unspecified)	LAP4-GFP MLPCN 163 | Yeast autofluor inactive
Cc1ccc(NC(=O)C/C(N)=N/OC(=O)Nc2cccc(C)c2)cc1	none
Cc1ccc2[nH]cc(C(=O)CN3CCN(C)CC3)c2c1	none
Cc1ccc(N=Nc2ccc(O)c3ncccc23)cc1C	none
Cc1ccc(C(c2cc(Cl)c3cccnc3c2O)N2CCN(C)CC2)cc1 (stereo unspecified)	LAP4-GFP MLPCN 227 | Yeast autofluor inactive | s288c autofl DR inactive | TORC1 bypass inactive
CCOC(=O)c1c(C)oc2c1c(C(c1cccnc1)N1CCOCC1)c(O)c1ccccc12 (stereo unspecified)	LAP4-GFP MLPCN 159.9 | Yeast autofluor inactive | s288c autofl DR inactive | TORC1 bypass inactive
COc1ccccc1NS(=O)(=O)c1ccc(C(=O)NCC(c2cccs2)N2CCOCC2)cc1 (stereo unspecified)	none
O=C(NC(=S)Nc1ccc2oc(=O)ccc2c1)c1cccc(F)c1	none
COc1cccc(-c2sc3ccc(OC)cc3c2C#CCCO)c1	none
Cc1cc(C)cc(NC(=O)Cn2nnc(C(=O)NCc3ccco3)c2N)c1	none
O=C1C(Cl)=C(N2CCN(Cc3ccccc3)CC2)C(=O)N1c1ccccc1	none | Yeast autofluor inactive
Cc1cc(Nc2cc(-c3ccccc3)nc(NCc3ccccc3)n2)n[nH]1	none (no result: CIT2 TOR yeast, AGP1-GFP MLPCN, MEP2-GFP yeast, RPL19A-GFP yeast, LAP4-GFP MLPCN) | TORC1 bypass inactive
CC[C@]1(c2ccccc2OC)ON(c2ccccc2C(F)(F)F)C1=O	none | LAP4 cherry2 inactive | MEP2-GFP pick2 inactive | RPL19A-GFP pick2 inactive | CIT2 GFP CP2 inactive | AGP1 GFP CP2 inactive | Yeast autofluor inactive
Cc1cc(-c2cc(C(=O)NCc3ccccc3)on2)nc(NC2CCCC2)n1	none | LAP4 cherry2 inactive | MEP2-GFP pick2 inactive | RPL19A-GFP pick2 inactive | CIT2 GFP CP2 inactive | AGP1 GFP CP2 inactive
COc1cccc2sc(Nc3nc(-c4ccccn4)cs3)nc12	LAP4-GFP MLPCN 169 | Yeast autofluor inactive
CCNc1nc(Cl)nc(N(NC(C)=O)C(C)C)n1	none
O=C(/C=C/c1ccc(F)cc1)NC(=S)Nc1ccccc1	none
Cc1cc(-c2cc(C(=O)Nc3ccccc3)on2)nc(NC2CCCC2)n1	none | LAP4 cherry2 inactive | MEP2-GFP pick2 inactive | RPL19A-GFP pick2 inactive | CIT2 GFP CP2 inactive | AGP1 GFP CP2 inactive
Cn1c(=O)c(C(=O)NNC(=O)c2ccc(Br)cc2)c(O)c2ccccc21	none | LAP4 cherry2 162 | MEP2-GFP pick2 165 | RPL19A-GFP pick2 inactive | CIT2 GFP CP2 inactive | AGP1 GFP CP2 inactive | Yeast autofluor inactive
